# Screening results deposited in PubChem by National Center for Advancing Translational Sciences (NCATS).
# Shown are actives, neighbours in structure and some others; about 1.2% of the full set was active somewhere.
# hERG WT inh = qHTS for Inhibitors of KCHN2 3.1: Wildtype qHTS; U2OS, BacMam KCNH2, thallium flux FluxOr; stronger effect = lower value; activity change, % at 1.84 µM; Voltage-gated inwardly rectifying potassium channel KCNH2 (Homo sapiens), Q12809; actives 0.37% (n = 340,000);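 active means maximum activity change below -70%; inconclusive means maximum activity change between -70% and -50%; inactive means maximum activity change above -50%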
#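 U2OS cells were transduced with wild-type KCNH2 virus (2.03 x 10^8 / mL) for 4 h at room temperature, then cultured overnight at 37 C. Thallium flux was read with FluxOr dye. Rate constants were normalized to DMSO controls.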
# KCNH2 3.1 inh = qHTS for Inhibitors of KCHN2 3.1: Mutant qHTS; Potassium voltage-gated channel subfamily H member 2, brain isoform KCNH2 3.1 (human); U2OS KCNH2 3.1, thallium flux FluxOr; stronger effect = lower value; activity change, % (tested at about 1.8 µM); actives 0.95% (n = 340,000);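 active means maximum activity change below -70%; inconclusive means maximum activity change from -70% to -50%; inactive means maximum activity change above -50%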;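 further: thallium influx rate constant from kinetic fluorescence after stimulation buffer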
#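 FluxOr-based Tl+ influx in U2OS cells transduced with KCNH2 3.1 virus; rate constants normalized to DMSO controls.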
# Apoferritin bind = qHTS Assay for Identification of Novel General Anesthetics; Potency, µM (top dose mostly 77.5 µM), actives largely listed as inhibitors; AID 485281, 2010; apoferritin/1-aminoanthracene competitive binding, fluorescence; actives 0.074% (n = 350,000); further: nearly all actives have a fitted effect of over 20% in size
#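 In PBS, apoferritin at 10 uM is loaded with 1-AMA from a 50% saturated solution. After 10 min of compound exposure at ambient temperature, reduced 535 nm fluorescence indicates probe displacement.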
# S-ASM inh = Inhibitors of Secretory Acid Sphingomyelinase (S-ASM): qHTS; AID 504937, 2011; Sphingomyelin phosphodiesterase (Homo sapiens), P17405; actives 0.006% (n = 340,000); placental ASM, HMU-PC fluorogenic substrate, 60 min; Potency, µM (titrated, usually from 57.5 µM), most hits filed as inhibitors
#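 Human placenta-derived ASM enzyme was preincubated with compound for 10 minutes at room temperature, then given fluorogenic substrate HMU-PC0 (9 uM final) for 60 minutes at 37 °C; a pH 10 stop preceded fluorescence reading at Ex 386/Em 447 nm.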
# mIDH1 inhibitor = qHTS for Inhibitors of mutant isocitrate dehydrogenase 1 (IDH1): qHTS | actives 0.093% (n = 390,000) | IDH1-R132H enzyme, NADPH consumption, diaphorase/resazurin fluorescence | Isocitrate dehydrogenase [NADP] cytoplasmic (Homo sapiens), O75874 | Potency, µM (series often up to 76.6 µM), usual class: inhibitors; further: nearly all actives have a fitted effect of over 65% in size
# Target sequence (O75874 whole entry R132H, stated change not applied): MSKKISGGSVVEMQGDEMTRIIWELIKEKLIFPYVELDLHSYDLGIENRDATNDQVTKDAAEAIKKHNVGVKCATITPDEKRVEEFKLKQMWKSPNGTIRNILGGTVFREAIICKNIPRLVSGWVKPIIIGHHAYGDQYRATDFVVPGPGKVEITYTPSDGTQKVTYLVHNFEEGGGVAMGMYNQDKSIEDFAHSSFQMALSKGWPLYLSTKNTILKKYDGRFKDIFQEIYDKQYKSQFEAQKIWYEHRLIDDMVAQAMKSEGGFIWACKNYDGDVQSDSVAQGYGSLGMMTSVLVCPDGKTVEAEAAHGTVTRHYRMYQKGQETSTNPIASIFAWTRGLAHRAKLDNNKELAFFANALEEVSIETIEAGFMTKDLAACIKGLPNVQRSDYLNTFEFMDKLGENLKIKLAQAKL
#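 IDH1-R132H (0.5 ug/mL dispensed) in pH 7.5 Tris buffer was preincubated 30 min with compound, then given a substrate mix of 0.016 mM NADPH and 2 mM alpha-KG for 80 min at room temperature; remaining NADPH was read by diaphorase/resazurin fluorescence.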
# Hits are given with their value; – = inactive; ? = inconclusive; · = not tested or not shown; [ ] = another dose, or the depositor's remark. Unless noted, the call rests on the fitted dose curve; in most records, active means well fitted inhibition curve with a large enough effect; inconclusive means small, poorly fitted or top-dose-only effect; inactive means no such curve, though single readings can be large or run the other way.
SMILES,hERG WT inh,KCNH2 3.1 inh,Apoferritin bind,S-ASM inh,mIDH1 inhibitor
Cc1ccc(Cn2c(SCC(=O)Nc3cc(C)on3)nc3ccccc3c2=O)cc1,–,-97,–,–,–
COc1cccc(NC(=O)c2cc3c(=O)n4ccccc4nc3n(CC(C)C)c2=N)c1,-74,-93,–,–,–
N#Cc1ccccc1OCCCN1CCC(Cc2ccccc2)CC1,-90,-96,–,–,–
CCOc1ccc(C(=O)Nc2ccc(NC(=O)c3ccco3)c(Cl)c2)cc1Cl,–,-72,–,–,–
CO[C@@H]1COC(=O)[C@@H](C)NC(=O)C/C=C\[C@@H](C)[C@H](NS(=O)(=O)c2ccc(C)cc2)COC(=O)[C@H](C)NC(=O)C/C=C\[C@H]1C,·,·,–[15.3 µM],·,·
Cc1ccccc1C(=O)c1cccn1CC(=O)O,–,–,–,–,–
COC(=O)c1cc(Cl)c(NC(=O)/C=C/c2ccc(Cl)cc2)cc1OC,–,-80,–,–,–
O=C(Nc1nnc(SCC(=O)N2CCCCC2)s1)c1ccc(F)cc1F,-152,–,–,–,–
CCCCCC(=O)Nc1ccc(N2CCN(CC)CC2)c(Cl)c1,–,-102,–,–,–
O=[N+]([O-])c1ccc(OCCCOc2cccc3cccnc23)cc1,–,-80.2,–,–,–
O=C(CC1NCCNC1=O)Nc1ccccc1F (centres undefined),·,·,–,·,–
C=CCn1c(Cc2csc(N)n2)nnc1SCC(=O)OCC,–,-95.3,–,–,–
N#CC1=C(N)OC2=C(CC/C2=C\c2ccccc2)C1c1ccccc1 (centres undefined),-72.7,–,?,–,–
S=C(NCCCN1CCOCC1)N1CCN(c2nc(-c3ccccc3)cs2)CC1,–,–,–,–,–
O=C(Cn1nnc2c(cnn2-c2ccc(F)cc2)c1=O)OC1CCCCC1,–,–,12.6µM,–,–
CCOC(=O)N1CCN(C(=S)NC2CCCCC2)CC1,–,–,–,–,–
COc1ccc(C(=O)C2CCCN(Cc3cccn3-c3nccs3)C2)cc1OC (centres undefined),–,?,–,–,–
Cc1c(NC(=O)C(=O)/C=C(/O)c2ccccc2)c(=O)n(-c2ccccc2)n1C,–,–,–,–,–
CC(C)C1N(C(=O)N(C)C)CCN1S(=O)(=O)c1ccccc1 (centres undefined),–,-141.0,–,–,–
COc1ccc(-c2noc(-c3ccc(N4CCCC4)c([N+](=O)[O-])c3)n2)cc1,·,·,?,·,–
Cc1ccc(-n2ncc(C(=O)NCCCN3CCc4ccccc4C3)c2C2CCN(C(=O)OC(C)(C)C)CC2)cc1C,·,·,–,·,–
COc1ccccc1CNC(=O)C1CCCN(c2nn3cc(-c4ccc(F)cc4)nc3s2)C1 (centres undefined),·,·,–,·,–
COc1cc(/C=C2/NC(=O)N(Cc3ccccc3F)C2=O)ccc1O,–,-104,–,–,–
O=c1c(N2CCCCC2)csc2ccc(F)cc12,·,·,–,·,–
CCN(CCCNC(=O)Cn1ncc2c3ccccc3n(C)c2c1=O)c1cccc(C)c1,·,·,–,·,–
SMILES,hERG WT inh,KCNH2 3.1 inh,Apoferritin bind,S-ASM inh,mIDH1 inhibitor
Cc1cc(F)ccc1S(=O)(=O)Nc1c(C)n(C)n(-c2ccccc2)c1=O,–,-73.9,–,–,–
COc1ccc(N2CCN(C(=O)c3cc(-c4ccc(F)cc4)[nH]c3C)CC2)cc1,-88.3,-82.9,–,?,–
CCN(CC)Cc1c(C(=O)N/N=C/c2ccc(OCc3ccccc3C)cc2)nnn1-c1nonc1N,-123,-96,–,–,–
CC(=O)N1CCN(c2ccc(NC(=S)NC(=O)/C=C/c3ccccc3)cc2)CC1,·,·,–,·,·
Cc1ccc(NC(=O)CN2C(=O)NC(Cc3c[nH]c4ccccc34)C2=O)cc1 (centres undefined),–,-101,·,–,–
O=C(c1cccn2c(=O)c3ccccc3nc12)N1CCN(Cc2ccc3c(c2)OCO3)CC1,–,–,–,–,–
CCc1ccc(OCCCC(=O)Nc2nnc(C3CCCO3)s2)cc1 (centres undefined),-248.1,–,–,–,–
O=C(NCc1ccccc1)c1cccc(OCC(=O)N2CCN(C(=O)c3ccco3)CC2)c1,–,-96.6,–,–,–
CCC(COC)NC(=O)CCc1nnc(Cc2c[nH]c3ccccc23)o1 (centres undefined),–,–,–,–,–
Cc1ccc(C)c(NC(=O)C(OC(=O)c2ccc(NC(=O)CC#N)cc2)c2ccccc2)c1 (centres undefined),–,-71,·,–,–
Cc1ccc2[nH]c(=O)c(CN(Cc3cccs3)S(=O)(=O)c3ccc4c(c3)OCCO4)cc2c1,–,-120.2,–,–,–
O=C1c2ccccc2C(=O)N1CCCc1nc(-c2ccccn2)no1,–,-100,–,–,–
